In PubChem BioAssay (NCI):
The panel holds about 83,000 compounds, 20% with a hit somewhere; the sample as a whole holds those more often.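 Single-concentration screen, 48 h exposure, 96-well plates. Endpoint: percent growth. Below 10 = active.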 Unmarked numbers belong to inactive results. Active and inactive are the calls of the source.

Experiments:
Test in all cases: NCI-60 one-dose screen, 48 h (100 = growth as untreated, 0 = no growth, -100 = all killed)
Settings in all cases: 10 µM unless noted
DU-145 prostate = test system: DU-145 prostate
K-562 leukemia = test system: K-562 leukemia
MALME-3M melanoma = test system: MALME-3M melanoma
MDA-MB-231 breast = test system: MDA-MB-231 breast
RXF 393 renal = test system: RXF 393 renal
SF-268 CNS = test system: SF-268 CNS
SF-295 CNS = test system: SF-295 CNS
SF-539 CNS = test system: SF-539 CNS
UACC-257 melanoma = test system: UACC-257 melanoma
M14 melanoma = test system: M14 melanoma

| Compound | growth (DU-145 prostate) | growth (K-562 leukemia) | growth (MALME-3M melanoma) | growth (MDA-MB-231 breast) | growth (RXF 393 renal) | growth (SF-268 CNS) | growth (SF-295 CNS) | growth (SF-539 CNS) | growth (UACC-257 melanoma) | growth (M14 melanoma) |
| --- | --- | --- | --- | --- | --- | --- | --- | --- | --- | --- |
| COc1ccc2c(c1)c(-c1cc3nc(-c4cn(C)c5ncc(Br)cc45)cc(N)n3n1)cn2C | 26% | -33.5% (active) | -88.4% (active) | -73% (active) | -72.9% (active) | 12.4% | -67.2% (active) | -87.6% (active) | -74.3% (active) | -74.4% (active) |
| Cn1cc(-c2cc(N)n3nc(-c4cn(C)c5ccc(Cl)cc45)cc3n2)c2ccccc21 | 111% | 108% | 104% | 107% | 115% | 107% | 97.2% | 105% | 102% | 102% |
| O=C(Cn1c(/C=C/c2ccccc2)nc2ccccc2c1=O)Nc1ccccc1 | 74.8% | 93.2% | 69.9% | 24.8% | 8.81% (active) | 91.4% | 70.7% | 70.2% | 104% | 102% |
| CC1(C)CC[C@]2(C(=O)O)CC[C@]3(C)C(=CCC4[C@@]5(C)C[C@@H](O)[C@@H]6OC(c7ccccc7Br)OC[C@@]6(C)C5CC[C@]43C)C2C1 (stereo not given in full) | 20% | 11.6% | 44% | 32.4% | 22.7% | 24.2% | 10.6% | 26.8% | 18.2% | 31.8% |
| Cc1ccc([C@H]2C(C(=O)c3ccc(Cl)cc3)C3(N[C@@H]2c2ccccc2)C(=O)Nc2ccc(Br)cc23)cc1 (stereo not given in full) | 82.5% | 26.6% | 92.2% | 49.7% | 33.6% | 100% | 52.4% | 79.7% | 71.6% | 44.3% |
| Cc1nc(Nc2ncc(C(=O)Nc3c(C)cccc3Cl)s2)cc(N2CCN(CCCNC(=O)COc3ccc(C4CCC(=O)NC4=O)cc3)CC2)n1 (stereo not given) | 41.9% | 9.96% (active) | 91.6% | -4.03% (active) | -51.2% (active) | 43.6% | 48.3% | 7.74% (active) | 77.9% | 60.2% |
| COc1ccc(N2N=C(c3ccc4c(c3)OCO4)CC2c2cccc(NC(=O)CCNS(=O)(=O)c3ccc(Cl)cc3)c2)cc1 (stereo not given) | 39.7% | 9.67% (active) | 18.7% | -5.89% (active) | 4.88% (active) | 32.8% | 10.7% | 38.2% | 49.2% | 29.5% |
| COc1cccc(COc2ccc(NC(=O)Nc3ccc(Cl)c(C(F)(F)F)c3)cc2)c1 | 44.6% | 27.1% | 1.5% (active) | 52% | 51.7% | 71.1% | 19.7% | 49.6% | 60.9% | 62.6% |
| COc1ccc2c(c1)C(=N/N=C(\C)c1ccc(OC)c(S(N)(=O)=O)c1)C(=O)N2 | 105% | 103% | 93.7% | 75.1% | 80.4% | 97.5% | 86.4% | 86.8% | 96.7% | 92.4% |
| CCOC(=O)C1=C(N)N(c2ccccc2)C2=C(C(=O)CC(C)(C)C2)C1c1ccc(N2CCOCC2)cc1 (stereo not given) | 111% | 96.9% | 112% | 104% | 91.2% | 97.4% | 98.9% | 93% | 109% | 101% |
| CC(C)CSc1nc(NCCc2c[nH]c3ccccc23)c(C#N)c(-c2ccc(F)cc2)n1 | 58.6% | 18.9% | 73% | 40.8% | 26.1% | 51.9% | 46.7% | 47.9% | 81% | 62.7% |
| O=C(CN1C(=O)/C(=C/c2ccccc2F)SC1=S)N1CCOCC1 | 56.3% | 19.2% | 51.8% | 92% | 71.8% | 99.1% | 108% | 82.3% | 89.6% | 79.4% |
| Cn1cc(-c2cc3nc(-c4c[nH]c5ccc(Cl)cc45)cc(N)n3n2)c2ccccc21 | -85.9% (active) | 1.64% (active) | -74.4% (active) | -56.2% (active) | -80.1% (active) | -44.9% (active) | -82.9% (active) | -87.9% (active) | -84.8% (active) | -89.6% (active) |
| CN(C)c1nc(NCCNS(=O)(=O)c2ccc(C3=Nc4c(N)nc(N)nc4NC(c4ccccc4)C3)cc2)nc(Nc2ccc(F)cc2)n1 (stereo not given) | 58% | 7.64% (active) | 36.6% | 20.7% | 13.4% | 46.9% | 42.6% | -7.62% (active) | 70.8% | 49.4% |
| COCOc1cc2c(=O)c(C)c(C(=O)N[C@@H](Cc3ccccc3)C(O)C(=O)NCc3ccccc3)oc2cc1OC (stereo not given in full) | 57.3% | 40.6% | -27.7% (active) | 25.6% | -17.2% (active) | 1.19% (active) | 83.5% | -79.7% (active) | 30.2% | 65.2% |
| COc1ccc(C2CC(c3ccc(S(=O)(=O)NCCNc4nc(Nc5ccc(F)cc5)nc(N(C)C)n4)cc3)=Nc3c(N)nc(N)nc3N2)cc1 (stereo not given) | 102% | 35.6% | 106% | 64.2% | 53.3% | 73.8% | 94.8% | 75.4% | 100% | 81.9% |
